Among the data in PubChem BioAssay AID1839 (Johns Hopkins Ion Channel Center, 2009) are signal change vs control minus 3*SD hit threshold (margin above threshold, higher = more increase) values, retold here.

The campaign covered roughly 2,400 compounds. About 220 (9.2%) were called active. Many of the other results were omitted from the sample, so actives are more common in it than they were. Unmarked numbers belong to inactive results.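 How the source made its calls: active means signal change above the mean of dofetilide-free buffer controls plus 3 SD, so a positive margin; inactive means the rest.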

The assay in a line: thallium signal changes without hERG – cell-based, CHO-K1 parental line, FluxOR thallium flux, counter-screen for hERG block protection project, confirmation (AID 1839).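 Further: compounds applied alone with no dofetilide to cells lacking hERG.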 To be noted: CHO-K1 parental cells, FluxOR thallium flux fluorescence; at 10 µM.
On to `O=C(NC(=S)N(CC1CCC1)CC1CCCO1)c1cccc([N+](=O)[O-])c1` (centres undefined), for which the signal change vs control minus 3*SD hit threshold (margin above threshold, higher = more increase) is -12.6%. The figure for `Cc1noc(C)c1-c1nnc(-c2ccc(C(F)(F)F)cc2)o1` is -18.1%; for `Cc1ccc(C)c(NC(=S)NNC(=O)c2csc3c2CCC(C)C3)c1` (centres undefined) it is -16.3%; for `COc1cccc2sc(Nc3nnc(-c4cccs4)o3)nc12` it is 14.3% (active).

On to `COCc1cc(C)nc(OCC(=O)N/N=C/c2ccc(-c3cc([N+](=O)[O-])ccc3Cl)o2)c1C#N`, for which the signal change vs control minus 3*SD hit threshold (margin above threshold, higher = more increase) is -29.8%. The figure for `CCOC(=O)c1c(NS(=O)(=O)Cc2ccccc2)sc2c1CCCC2` is -0.7%. The figure for `Cc1ccc(C(=O)NC(=S)N(C)Cc2ccccc2)cc1` is -19.2%. `C/C(Cl)=C\Cn1c(O)c(N=NC(N)=S)c2cc(Br)ccc21`: the signal change vs control minus 3*SD hit threshold (margin above threshold, higher = more increase) is -15.7%. With `CCc1ccc(NC(=O)C(=O)NNC(=O)COc2cccc(OC)c2)cc1`, the signal change vs control minus 3*SD hit threshold (margin above threshold, higher = more increase) is -13.5%.

On to `Cc1ccccc1C(=O)Nc1nc(=S)ss1`, for which the signal change vs control minus 3*SD hit threshold (margin above threshold, higher = more increase) was 9.5% (active). For `Cc1ccc(N=Cc2cc(Br)cc(Cl)c2O)cc1`, the signal change vs control minus 3*SD hit threshold (margin above threshold, higher = more increase) was -4.8%. `O=C(COc1ccc(Cl)cc1)NNC(=O)C(=O)NC1CCCCC1`: the signal change vs control minus 3*SD hit threshold (margin above threshold, higher = more increase) is -26.3%. With `Cc1ccc(NC(=O)C2C3CCC(O3)C2C(=O)O)cc1C` (centres undefined), the signal change vs control minus 3*SD hit threshold (margin above threshold, higher = more increase) was -26%. Take `COc1cccc(OCC(=O)NNC(=O)C(=O)Nc2ccc(OC)cc2OC)c1`: the signal change vs control minus 3*SD hit threshold (margin above threshold, higher = more increase) is -21.1%.

Consider `COc1ccc(-c2oc3ccccc3c(=O)c2OC(C)=O)cc1`, for which the signal change vs control minus 3*SD hit threshold (margin above threshold, higher = more increase) was -22.3%. In the case of `COc1ccccc1C(=O)NNC(=O)C(=O)Nc1ccc(C)cc1`, the signal change vs control minus 3*SD hit threshold (margin above threshold, higher = more increase) was 59.6% (active).

For `COC(=O)c1c(NS(=O)(=O)c2ccc3ccccc3c2)sc2c1CCCC2`, the signal change vs control minus 3*SD hit threshold (margin above threshold, higher = more increase) is -22.4%. Consider `O=C(Nc1nnc(-c2ccc3c(c2)CCCC3)o1)C1COc2ccccc2O1` (centres undefined), for which the signal change vs control minus 3*SD hit threshold (margin above threshold, higher = more increase) was -35%.

For the molecule `Cc1c(C)c2ccc(OCC(=O)N[C@@H](Cc3ccccc3)C(=O)O)cc2oc1=O`, the signal change vs control minus 3*SD hit threshold (margin above threshold, higher = more increase) is -15.2%. The figure for `CCOc1cc(Br)c(C(=O)O)cc1OC` is -30.9%. The figure for `Cc1nn(CCC(=O)NNC(=S)Nc2ccc(F)cc2)c(C)c1[N+](=O)[O-]` is -35.8%; for `O=C(NC(=S)NCCC1=CCCCC1)c1ccco1` it is 22.8% (active).

For `CCN(Cc1ccccc1)C(=S)NC(=O)c1ccccc1Br`, the signal change vs control minus 3*SD hit threshold (margin above threshold, higher = more increase) is 27% (active). The figure for `C=CCN(CC=C)C(=S)NC(=O)c1ccc([N+](=O)[O-])cc1` is -16.4%.

As for `COc1ccc(OCC(=O)NNC(=O)C(=O)Nc2cc(OC)ccc2OC)cc1`, the signal change vs control minus 3*SD hit threshold (margin above threshold, higher = more increase) is -1.8%. `CCN(CC)C(=S)NC(=O)c1ccc(Cl)cc1Cl`: the signal change vs control minus 3*SD hit threshold (margin above threshold, higher = more increase) is 3.8% (active). The figure for `O=C1NC(=O)C2(COC(c3cccc([N+](=O)[O-])c3)OC2)S1` (centres undefined) is -28.4%; for `O=C1NCC(=O)N2C(c3ccccc3)c3[nH]c4ccccc4c3C[C@@H]12` (some centres undefined) it is -28.2%; for `C/C(O)=C/c1nc2ccccc2[nH]c1=O` it is -30.7%. The figure for `COc1ccccc1/C=C1\SC(=S)N(NS(=O)(=O)c2ccc(C)cc2)C1=O` is -41.8%; for `COc1ccc(-c2nc(=S)c3ccc4ccccc4c3[nH]2)cc1` it is 32.2% (active); for `CCOc1cc(N2CCOCC2)c(OCC)cc1NC(=O)CCC1CCCC1` it is -19.4%. On to `Cc1cc2ccccn2c1C(=S)NC(=O)c1ccccc1`, for which the signal change vs control minus 3*SD hit threshold (margin above threshold, higher = more increase) is 2.8% (active).

`COc1ccc(C(=O)NC(=S)N2CCC(C)CC2)cc1Br`: the signal change vs control minus 3*SD hit threshold (margin above threshold, higher = more increase) was -12.4%. For `Cc1cc(=S)[nH]c2c(C)cccc12`, the signal change vs control minus 3*SD hit threshold (margin above threshold, higher = more increase) was -20%. Turning to `CCOC(=O)c1nc(C)n(-c2ccc(Cl)cc2)n1`, the signal change vs control minus 3*SD hit threshold (margin above threshold, higher = more increase) is -24.3%.

Turning to `Cc1ccc(/C=C(\NC(=O)c2ccccc2)C(=O)N2CCCCC2)cc1`, the signal change vs control minus 3*SD hit threshold (margin above threshold, higher = more increase) is -35.4%.

Turning to `CC(C)(C)c1ccc(C(=O)NC(=S)N2CCCC2)cc1`, the signal change vs control minus 3*SD hit threshold (margin above threshold, higher = more increase) is -17.2%.

In the case of `CON/C=N/C(=S)Nc1ncc(C(F)(F)F)cc1Cl`, the signal change vs control minus 3*SD hit threshold (margin above threshold, higher = more increase) was 16.5% (active). For the molecule `c1ccc(-c2ccc(-c3ccncn3)cc2)cc1`, the signal change vs control minus 3*SD hit threshold (margin above threshold, higher = more increase) was -28.8%. As to `CCOC(=O)c1sc(NC(=S)NC(=O)c2ccccc2)nc1C`, the signal change vs control minus 3*SD hit threshold (margin above threshold, higher = more increase) is -3.4%. With `CCOC(=O)C1=NN(C(=O)c2ccccc2)C(O)(c2ccc(C)cc2)C1` (centres undefined), the signal change vs control minus 3*SD hit threshold (margin above threshold, higher = more increase) is -27.5%.

As for `Cc1[nH]n(-c2ccc(Cl)cc2)c(=O)c1/C=N/c1nnc(-c2ccccc2)s1`, the signal change vs control minus 3*SD hit threshold (margin above threshold, higher = more increase) was 78.7% (active).

With `CCc1ccc(C(C)NC(=O)c2ccc(F)cc2)cc1` (centres undefined), the signal change vs control minus 3*SD hit threshold (margin above threshold, higher = more increase) was -6.8%. The figure for `Cc1ccc(-c2csc3nc[nH]c(=S)c23)cc1` is -1.7%. The figure for `S=c1[nH]nc(CSc2nc3ccccc3s2)n1C1CCCCC1` is -26.3%; for `C=CCn1c(=S)[nH]c2scc(-c3ccc(C)o3)c2c1=O` it is 27.1% (active); for `C=C(C)CNC(=S)NN=C1c2ccccc2-c2ccccc21` it is -25%. The figure for `Cc1snnc1C(=O)NC(=S)Nc1ccccc1` is 5.3% (active).
